Inconclusive results are not listed. The source made the active and inactive calls. The call rests on the fitted dose curve; in most records, active means well fitted curve in the direction sought with a large enough effect; inconclusive means small, poorly fitted or top-dose-only effect, or another doubt; inactive means no such curve, though single readings can be large; an effect the other way counts as inactive or inconclusive.
What was measured:
[1] = tested on: CRL-7250; assay: Cytotoxic Profiling of Annotated Libraries Using Quantitative High-Throughput Screening (AID 1296008); conditions: Five cell lines viability, CellTiter-Glo ATP luminescence, 48-72 h; max response: hits give low values; further: nearly all actives have a fitted effect of over 60% in size
Procedure, shortened: (§1)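 Compounds were pin-transferred onto cells and incubated 48 or 72 hr at 37 degree Celsius, 95% humidity. CellTiter-Glo was added, plates sat 10 min at room temperature, then ATP-coupled luminescence was imaged as the viability read-out.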

[2] = tested on: HEK293; assay: as above; conditions: Five cell lines viability, CellTiter-Glo ATP luminescence, 48-72 h; max response: hits give low values
Procedure, shortened: as §1

[3] = tested on: KB-3-1; assay: as above; conditions: Five cell lines viability, CellTiter-Glo ATP luminescence, 48-72 h; max response: hits give low values
Procedure, shortened: as §1

[4] = tested on: NIH3T3; assay: as above; conditions: Five cell lines viability, CellTiter-Glo ATP luminescence, 48-72 h; max response: hits give low values
Procedure, shortened: as §1

[5] = tested on: MCC-13; assay: qHTS assay to identify novel small-molecules to repurpose for Merkel cell carcinoma treatment (AID 1296009); conditions: MCC and control cell lines, CellTiter-Glo viability, 72 h; series mostly up to 46 µM; further: nearly all actives have a fitted effect of over 60% in size
Procedure, shortened: (§2)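 Luminescence from CellTiter-Glo, read 10 min after addition at room temperature, reported viability following a 72 hr, 37 degree celsius treatment with NPC or MIPE compounds in titration; values normalized to plate controls.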

[6] = tested on: MCC-26; assay: as above; conditions: MCC and control cell lines, CellTiter-Glo viability, 72 h; series mostly up to 46 µM
Procedure, shortened: as §2

[7] = tested on: MKL-1; assay: as above; conditions: MCC and control cell lines, CellTiter-Glo viability, 72 h; series mostly up to 46 µM
Procedure, shortened: as §2

[8] = tested on: MKL-2; assay: as above; conditions: MCC and control cell lines, CellTiter-Glo viability, 72 h; series mostly up to 46 µM
Procedure, shortened: as §2

[9] = tested on: UISO; assay: as above; conditions: MCC and control cell lines, CellTiter-Glo viability, 72 h; series mostly up to 46 µM
Procedure, shortened: as §2

[10] = tested on: WaGa; assay: as above; conditions: MCC and control cell lines, CellTiter-Glo viability, 72 h; series mostly up to 46 µM
Procedure, shortened: as §2

[11] = tested on: CAOV3; assay: Primary qHTS to identify gynecologic anti-cancer compounds using libraries of approved drugs and bioactive compounds (AID 1345084); conditions: Gynecologic cancer cell panel viability, ATPlite luminescence, 48 h; series mostly up to 57.5 µM; further: nearly all actives have a fitted effect of over 55% in size
Procedure, shortened: (§3)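 Cells, 1,000 per well, plated 16 h, then exposed 48 h at 37 C to compounds. Viability by ATPlite luminescence after 15 min at room temperature.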

[12] = tested on: CASKI; assay: as above; conditions: Gynecologic cancer cell panel viability, ATPlite luminescence, 48 h; series mostly up to 57.5 µM
Procedure, shortened: as §3

[13] = tested on: Es-2; assay: as above; conditions: Gynecologic cancer cell panel viability, ATPlite luminescence, 48 h; series mostly up to 57.5 µM
Procedure, shortened: as §3

[14] = tested on: HeLa; assay: as above; conditions: Gynecologic cancer cell panel viability, ATPlite luminescence, 48 h; series mostly up to 57.5 µM
Procedure, shortened: as §3

[15] = tested on: HaCat; assay: Cytotoxic Profiling of Annotated Libraries Using Quantitative High-Throughput Screening (AID 1296008); conditions: Five cell lines viability, CellTiter-Glo ATP luminescence, 48-72 h; max response: hits give low values; further: nearly all actives have a fitted effect of over 60% in size
Procedure, shortened: as §1

[16] = tested on: C33A; assay: Primary qHTS to identify gynecologic anti-cancer compounds using libraries of approved drugs and bioactive compounds (AID 1345084); conditions: Gynecologic cancer cell panel viability, ATPlite luminescence, 48 h; series mostly up to 57.5 µM; further: nearly all actives have a fitted effect of over 55% in size
Procedure, shortened: as §3

[17] = tested on: HACAT; assay: qHTS assay to identify novel small-molecules to repurpose for Merkel cell carcinoma treatment (AID 1296009); conditions: MCC and control cell lines, CellTiter-Glo viability, 72 h; at 44.8 µM (top of the series) unless noted; further: nearly all actives have a fitted effect of over 60% in size
Procedure, shortened: as §2

[18] = tested on: NIH3T3; assay: as above; conditions: MCC and control cell lines, CellTiter-Glo viability, 72 h; at 44.8 µM (top of the series) unless noted
Procedure, shortened: as §2
On the % scale 0 is the no-effect control and ±100 the full control effect.

COc1cc(C[C@@H](C)N)c(OC)cc1C
inactive: max response [1] -47.5% | max response [2] -43.2% | max response [3] -10.2% | max response [4] -23.9% | Potency [5] | Potency [6] | Potency [7] | Potency [8] | Potency [9] | Potency [10] | Potency [11] | Potency [12] | Potency [13] | Potency [14]

CCOC(=O)C1(c2ccccc2)CCN(CCc2ccc(N)cc2)CC1
inactive: max response [1] -7.28% | max response [2] -24.8% | max response [15] -21.6% | max response [4] 2.24% | Potency [5] | Potency [6] | Potency [7] | Potency [8] | Potency [10] | Potency [16] | Potency [11] | Potency [12] | Potency [13] | Potency [14]

CC(C(O)c1ccccc1)N(C)C/C=C/c1ccccc1 (stereo not drawn)
inactive: max response [1] -8.13% | max response [2] -9.94% | outcome [15] | max response [4] 2.21% | outcome [17] | Potency [5] | Potency [6] | Potency [7] | Potency [8] | Potency [9] | Potency [10] | Potency [16] | Potency [11] | Potency [12] | Potency [13] | Potency [14]

CN1C2CCC(C)(C)C1CC(OC(=O)C(O)(c1cccs1)c1cccs1)C2 (stereo not drawn)
inactive: max response [1] -6.95% | max response [2] -10.3% | outcome [15] | max response [4] -4.3% | outcome [17] | Potency [5] | Potency [6] | Potency [7] | Potency [8] | Potency [9] | Potency [10] | Potency [16] | Potency [12] | Potency [13] | Potency [14]

C=CCOC(Cn1ccnc1)c1ccc(Cl)cc1Cl (stereo not drawn)
inactive: max response [1] -16.8% | outcome [15] | max response [3] 2.22% | max response [4] -13% | outcome [17] | Potency [5] | Potency [6] | Potency [7] | Potency [10] | Potency [16] | Potency [11] | Potency [12] | Potency [13]

CC1Sc2c(C(=O)O)c(=O)c3cc(F)c(N4CCNCC4)cc3n21 (stereo not drawn)
inactive: max response [1] -1.22% | max response [2] 4.19% | max response [15] 0.258% | outcome [4] | Potency [5] | Potency [6] | Potency [7] | Potency [8] | outcome [18] | Potency [9] | Potency [16] | Potency [11] | Potency [12] | Potency [13] | Potency [14]

CCN(CC)CCOC(=O)C(C)(c1ccccc1)c1ccccc1
inactive: max response [1] -0.0825% | outcome [15] | max response [3] -6.01% | max response [4] 1.33% | outcome [17] | Potency [5] | Potency [6] | Potency [7] | Potency [8] | Potency [9] | Potency [10] | Potency [16] | Potency [11] | Potency [12] | Potency [13] | Potency [14]

— PubChem BioAssay (NCATS)
